Whole data set: some 33,000 sequences, median “e-score” near -0.05, cut for the highest 2% near 0.38. Only a selection was taken, and the highest values are over-represented in it overall.

The assay concerns the target T1, SIX1-Q177R homeodomain (human, UniProt Q15475 108-198, Q177R).
T1 sequence: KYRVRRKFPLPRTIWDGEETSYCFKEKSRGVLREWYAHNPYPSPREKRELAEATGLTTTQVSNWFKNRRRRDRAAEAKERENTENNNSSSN
Kind of assay: universal protein binding microarray; Universal all-10-mer PBM (8x60K, AMADID 030236), 300 nM GST-tagged protein, Alexa Fluor 488 anti-GST; buffer, salt, pH and temperature not stated (as in Berger); high values mean tight binding. The settings on record: protein: ivt; tags: N-terminal GST; dsDNA, one strand shown. In outline: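 After in vitro transcription/translation, GST-tagged homeodomains were quantified against a recombinant GST standard curve by anti-GST western blot. They were then placed in duplicate at 300 nM final concentration on universal 'all 10-mer' protein binding microarrays of 8×60K format.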
As to GAGTGTCC, the binding signal is 0.406 ± 0.00513 E-score. Turning to ACACCCCA, the binding signal was 0.4705 ± 0.00327 E-score. For CAGACACA, the binding signal turned out to be 0.19 ± 0.0525 E-score.

On to CATGTACA, for which the binding signal was determined as 0.167 ± 0.0144 E-score. The figure for AGCACCCC is 0.295 ± 0.0259 E-score; for ACCACCGC it is 0.199 ± 0.00668 E-score. Consider CACTCACA, for which the binding signal came to 0.228 ± 0.0123 E-score. On to ATTAACAC, for which the binding signal worked out at 0.416 ± 0.0363 E-score.

As to ACAAGGTC, the binding signal was determined as 0.218 ± 0.0287 E-score. As to CTTAACAC, the binding signal came to 0.435 ± 0.00897 E-score. CACTTGCA: the binding signal is 0.173 ± 0.0121 E-score. The same measure for CCGGTGCG: 0.179 ± 0.0475 E-score. As to TGACCCCA, the binding signal was determined as 0.279 ± 0.0177 E-score. Turning to GCGGGTTA, the binding signal stood at 0.21 ± 0.00486 E-score. As to ACACGGTG, the binding signal turned out to be 0.438 ± 0.00996 E-score. The same measure for ACCCGATC: 0.253 ± 0.057 E-score; for ACACGCCT: 0.416 ± 0.0145 E-score; for AGGGGTAC: 0.273 ± 0.0106 E-score. The same measure for TATTTACA: 0.311 ± 0.0362 E-score; for GCAGACAC: 0.352 ± 0.0222 E-score; for AGGCAGGA: 0.158 ± 0.0089 E-score. The figure for CCCGCCGG is 0.245 ± 0.0587 E-score. Turning to GACACGCC, the binding signal came out at 0.4444 ± 0.00225 E-score.

CCCAGACA: the binding signal was 0.16 ± 0.0032 E-score. Take AGGATACA: the binding signal was 0.159 ± 0.0108 E-score.

CACGGTCA: the binding signal stood at 0.2431 ± 0.00219 E-score. Turning to CCTACCCC, the binding signal turned out to be 0.227 ± 0.00219 E-score.

Consider CCACCCCA, for which the binding signal was found to be 0.267 ± 0.0424 E-score.

GTGCTGTA: the binding signal was determined as 0.164 ± 0.0245 E-score.

In the case of GAGTAACA, the binding signal stood at 0.24 ± 0.0048 E-score.

Consider ATACCGAC, for which the binding signal stood at 0.173 ± 0.0172 E-score. With ACCTCCGA, the binding signal was 0.172 ± 0.0111 E-score. The figure for GACACCCA is 0.479 ± 0.00732 E-score; for AAGCGTGT it is 0.378 ± 0.00665 E-score; for GCGAACAC it is 0.4086 ± 0.0011 E-score.

With CCAGGTAC, the binding signal was 0.2011 ± 0.000495 E-score. Consider CCCCGGCC, for which the binding signal turned out to be 0.233 ± 0.0259 E-score. Regarding CTGACACC, the binding signal turned out to be 0.4913 ± 0.00298 E-score. Turning to AAACCTGG, the binding signal amounted to 0.169 ± 0.0219 E-score.

As for AAACACTT, the binding signal came out at 0.252 ± 0.0426 E-score. Consider TAGTGTCA, for which the binding signal was found to be 0.454 ± 0.00792 E-score. As for CTGGTGTA, the binding signal came out at 0.4837 ± 0.00053 E-score. In the case of CCCCCGCA, the binding signal was 0.218 ± 0.0293 E-score. Take CACCTGGG: the binding signal worked out at 0.2794 ± 0.00115 E-score. In the case of CTGACTCC, the binding signal is 0.2326 ± 0.00123 E-score.

ATGTGTAG: the binding signal was 0.183 ± 0.0469 E-score. Turning to ACACTACT, the binding signal was 0.393 ± 0.0188 E-score. Regarding CCCAGGCG, the binding signal was determined as 0.167 ± 0.0378 E-score. For CCGTGTAA, the binding signal came out at 0.44 ± 0.0102 E-score. ACTCTTAT: the binding signal amounted to 0.212 ± 0.0414 E-score. The figure for GTACCCCA is 0.247 ± 0.0214 E-score.

On to CCTTGTAA, for which the binding signal was 0.244 ± 0.024 E-score. Consider CTAAAACA, for which the binding signal amounted to 0.211 ± 0.0343 E-score. On to ACATCGTG, for which the binding signal worked out at 0.151 ± 0.0256 E-score.

On to ACTTTACA, for which the binding signal worked out at 0.228 ± 0.0604 E-score. For the sequence CACCGGGA, the binding signal was 0.176 ± 0.00643 E-score. Regarding AAGCGACA, the binding signal is 0.229 ± 0.0424 E-score. The same measure for ACCCACAA: 0.151 ± 0.0489 E-score; for AAGTGTCG: 0.384 ± 0.00583 E-score. For ATAACTCC, the binding signal amounted to 0.181 ± 0.0433 E-score. The same measure for CACTGAGA: 0.202 ± 0.0113 E-score; for GTGTGCCA: 0.242 ± 0.0264 E-score.

On to CACACCAC, for which the binding signal came to 0.442 ± 0.00998 E-score. As for CCGACCAG, the binding signal came out at 0.161 ± 0.0337 E-score. For CGGGTGCA, the binding signal turned out to be 0.238 ± 0.0106 E-score. The same measure for CACTGGGG: 0.287 ± 0.0142 E-score. Turning to AGGGGGTA, the binding signal was 0.358 ± 0.00366 E-score.

As for CGACCTCA, the binding signal worked out at 0.168 ± 0.0123 E-score. As for ACTCCCCT, the binding signal is 0.249 ± 0.0205 E-score. The same measure for CTTCACAC: 0.278 ± 0.0221 E-score. For the sequence CCCCTCCA, the binding signal worked out at 0.195 ± 0.0175 E-score. As to CCGTGGTA, the binding signal was 0.166 ± 0.0401 E-score. ACACAGAT: the binding signal was 0.167 ± 0.0587 E-score. As for GGCGTCAA, the binding signal amounted to 0.177 ± 0.0347 E-score. Consider AACGTGTC, for which the binding signal came to 0.3481 ± 0.00176 E-score.

On to CACCTGCA, for which the binding signal was found to be 0.213 ± 0.0191 E-score. As to ATGAACAC, the binding signal was found to be 0.4 ± 0.0197 E-score. Regarding AGTGTAGC, the binding signal is 0.3944 ± 0.000672 E-score. Turning to CACCCACA, the binding signal came to 0.365 ± 0.00539 E-score. For the sequence GATCACAC, the binding signal is 0.324 ± 0.0116 E-score. For the sequence AAACCCCG, the binding signal worked out at 0.231 ± 0.0422 E-score.

As to ACACCGAA, the binding signal was 0.4689 ± 0.000997 E-score. For the sequence TATTGACA, the binding signal was 0.194 ± 0.0479 E-score. The same measure for CCGAGACA: 0.274 ± 0.00602 E-score; for TCGGGTAA: 0.194 ± 0.00451 E-score; for CCACACAC: 0.271 ± 0.0195 E-score.

Regarding ATCGAGGG, the binding signal turned out to be 0.167 ± 0.00486 E-score.

CGTGTCCA: the binding signal was 0.4 ± 0.0263 E-score. ACGGTGTA: the binding signal was found to be 0.4693 ± 0.00139 E-score.

Consider CCGGGTTA, for which the binding signal came to 0.2 ± 0.024 E-score. Take ATCCGACA: the binding signal was determined as 0.238 ± 0.04 E-score. Consider AAAGTGTA, for which the binding signal came out at 0.36 ± 0.0454 E-score. For the sequence TACCCTGA, the binding signal worked out at 0.185 ± 0.0156 E-score. Turning to CGGCTACG, the binding signal came to 0.164 ± 0.00561 E-score. Regarding CGCACGAC, the binding signal is 0.187 ± 0.0218 E-score. The figure for CACCCTCG is 0.349 ± 0.0215 E-score; for CACCACAC it is 0.426 ± 0.00815 E-score; for CGAGTATC it is 0.158 ± 0.0391 E-score. The figure for CAAGCACC is 0.176 ± 0.0183 E-score; for ACACGGAA it is 0.398 ± 0.0244 E-score; for GTACACTA it is 0.432 ± 0.0136 E-score. The same measure for ATCCCCTC: 0.196 ± 0.00519 E-score; for GCACCGTA: 0.201 ± 0.0112 E-score; for ACCCTTCC: 0.161 ± 0.0416 E-score. Regarding GTATGGTA, the binding signal was determined as 0.159 ± 0.00206 E-score.

For the sequence AAGGTGGT, the binding signal is 0.151 ± 0.00564 E-score. Consider AAACGTGT, for which the binding signal is 0.303 ± 0.054 E-score. As for ACTCACAC, the binding signal stood at 0.3 ± 0.0164 E-score.

As for GCGTTTAC, the binding signal is 0.16 ± 0.0218 E-score.

Turning to CCCCATGA, the binding signal was 0.151 ± 0.00929 E-score.

(Values after paper PMC10668032, “Altered binding affinity of SIX1-Q177R correlates with enhanced WNT5A and WNT pathway effector expression in Wilms tumor”.)
